Reference: PubChem BioAssay (NCI)
The panel holds about 83,000 compounds, 20% with a hit somewhere; the sample as a whole holds those more often.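 Growth was measured after 48 h exposure to one concentration of compound in 96-well plates. Values under 10 count as active.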 Activity calls are given as the source filed them.

What was measured:
Experiment in all cases: NCI-60 one-dose screen, 48 h (100 = growth as untreated, 0 = no growth, -100 = all killed)
Conditions in all cases: 10 µM unless noted
HCT-15 colon = test system: HCT-15 colon
HT29 colon = test system: HT29 colon
SNB-75 CNS = test system: SNB-75 CNS
SNB-19 CNS = test system: SNB-19 CNS
U251 CNS = test system: U251 CNS
PC-3 prostate = test system: PC-3 prostate
SK-MEL-5 melanoma = test system: SK-MEL-5 melanoma
UACC-62 melanoma = test system: UACC-62 melanoma
SK-MEL-28 melanoma = test system: SK-MEL-28 melanoma
LOX IMVI melanoma = test system: LOX IMVI melanoma

Measured: growth

C=C1c2c(C)nn(-c3ccc(N)cc3)c2N(C)C23CC1C1(C)c4c(C)nn(-c5ccc(N)cc5)c4N(C)C(C)(CC12)C3 (centres undefined)
inactive: HCT-15 colon 38.5% | HT29 colon 61.7% | SNB-75 CNS 109% | SNB-19 CNS 80.7% | U251 CNS 79.1% | PC-3 prostate 53.1% | SK-MEL-5 melanoma 52.9% | UACC-62 melanoma 77.1% | SK-MEL-28 melanoma 85.1%

C=C1c2c(C)nn(-c3ccc(S(N)(=O)=O)cc3)c2N(C)C23CC1C1(C)c4c(C)nn(-c5ccc(S(N)(=O)=O)cc5)c4N(C)C(C)(CC12)C3 (centres undefined)
inactive: HCT-15 colon 14.6% | HT29 colon 13.6% | SNB-75 CNS 76% | SNB-19 CNS 43% | U251 CNS 24.7% | PC-3 prostate 23.6% | SK-MEL-5 melanoma 45.5% | UACC-62 melanoma 37.5% | SK-MEL-28 melanoma 30.7%

O=C1NN(C(=O)c2ccc(O)cc2)C(c2ccccc2)=N/C1=C\c1cn(-c2ccccc2)nc1-c1ccccc1
inactive: HCT-15 colon 103% | HT29 colon 95.1% | SNB-75 CNS 77.4% | SNB-19 CNS 92.5% | U251 CNS 96.2% | PC-3 prostate 104% | SK-MEL-5 melanoma 98.7% | UACC-62 melanoma 92.9% | SK-MEL-28 melanoma 101%

OC(CBr)c1ccnc2ccccc12 (centres undefined)
inactive: HCT-15 colon 103% | HT29 colon 85.1% | SNB-75 CNS 94.8% | SNB-19 CNS 104% | U251 CNS 95.8% | PC-3 prostate 88.8% | SK-MEL-5 melanoma 106% | UACC-62 melanoma 95.1% | LOX IMVI melanoma 96.3% | SK-MEL-28 melanoma 109%

C=C1C(=O)O[C@H]2[C@H]1CC/C(COC(=O)/C=C\C(=O)NCc1ccc(Cn3c(=O)sn(-c4ccc(OC)cc4)c3=O)cc1)=C\CC[C@@]1(C)O[C@@H]21
active: HCT-15 colon -58.1% | HT29 colon -22.9% | SNB-75 CNS -57.8% | SNB-19 CNS 7.17% | U251 CNS -60.3% | PC-3 prostate -58% | UACC-62 melanoma -99.6% | LOX IMVI melanoma -88.6% | SK-MEL-28 melanoma -92%

C=C1C(=O)O[C@H]2[C@H]1CC/C(COC(=O)/C=C\C(=O)NCc1ccc(Cn3c(=O)sn(CCCI)c3=O)cc1)=C\CC[C@@]1(C)O[C@@H]21
active: HCT-15 colon -38% | HT29 colon -30.1% | SNB-75 CNS -63.9% | SNB-19 CNS 1.92% | U251 CNS -72% | PC-3 prostate -70.6% | UACC-62 melanoma -98.2% | LOX IMVI melanoma -83.2% | SK-MEL-28 melanoma -94.7%

Cn1cc(-c2ccc3ncc(-c4ccc(CC(=O)Nc5cc(C(C)(C)C)nn5C)cc4)cc3c2)cn1
active: HCT-15 colon 7.79% [30 µM] | PC-3 prostate 5.27% [30 µM] | UACC-62 melanoma -33.9% [30 µM] | LOX IMVI melanoma -18.4% [30 µM]
inactive: HT29 colon 36.5% [30 µM] | SNB-75 CNS 22% [30 µM] | SNB-19 CNS 41.9% [30 µM] | U251 CNS 35% [30 µM] | SK-MEL-28 melanoma 14.5% [30 µM]

CCOC(=O)c1cnn2c(-c3ccc(Cl)cc3)nc(NCc3ccccc3)nc12
inactive: HCT-15 colon 47.7% | HT29 colon 51% | SNB-75 CNS 70.3% | SNB-19 CNS 63.5% | U251 CNS 32.2% | PC-3 prostate 63% | UACC-62 melanoma 63.4% | LOX IMVI melanoma 39.7% | SK-MEL-28 melanoma 86.7%

CCCCC1COc2cccc3c(SCC(=O)N(C)c4cccc(Cl)c4)cc[n+]1c23 (centres undefined)
inactive: HCT-15 colon 101% | HT29 colon 100% | SNB-75 CNS 137% | SNB-19 CNS 98.7% | U251 CNS 112% | PC-3 prostate 106% | UACC-62 melanoma 101% | LOX IMVI melanoma 102% | SK-MEL-28 melanoma 106%

COc1cc2c(=O)n(CCCn3ccnc3)c3c4cc5c(cc4ccc3c2cc1OC)OCO5
active: HT29 colon -24% | SNB-75 CNS 1.74% | U251 CNS -2.14% | UACC-62 melanoma -50.9% | LOX IMVI melanoma -62.4%
inactive: HCT-15 colon 10.1% | SNB-19 CNS 19.3% | PC-3 prostate 11.6% | SK-MEL-28 melanoma 40.1%

O=C1/C(=C/c2ccccc2[N+](=O)[O-])COc2ccc(O)c(O)c21
inactive: SNB-75 CNS 22.8% | SNB-19 CNS 26.5%
active: HCT-15 colon -11.8% | HT29 colon 5.22% | U251 CNS 2.61% | PC-3 prostate -0.516% | UACC-62 melanoma -86.6% | LOX IMVI melanoma -73.2% | SK-MEL-28 melanoma -13.6%

CCOC(=O)C1C(=O)C=C(c2cnccn2)CC1c1ccc(OC)c(OC)c1 (centres undefined)
inactive: HCT-15 colon 98.9% | HT29 colon 93.1% | SNB-75 CNS 105% | SNB-19 CNS 102% | U251 CNS 99.5% | PC-3 prostate 70.4% | UACC-62 melanoma 101% | LOX IMVI melanoma 100% | SK-MEL-28 melanoma 102%
